Consider 40 compounds from ChEMBL document CHEMBL3988442, “University of Dundee, Small-Polar-MMV Screening Library” (2021).

The species named for the first assay is Homo sapiens. Put plainly: To identify inhibition of the IFN signalling (Jak-Stat) pathway via expression of an eGFP reporter gene under the control of an IFN-stimulated response element (ISRE) containing MxA promoter. Type of assay: functional. More on the design: scale not given: direction of the effect not stated beside the values. As to conditions: 30 µM. A general note: In a reporter assay the amount or activity of a reporter protein is the signal.
Consider `CCCc1n[nH]cc1C(=O)N1CCC(c2nccn2CCOC)CC1`, for which the Percent Effect was determined as 11%.

As for `Cc1cc(C)n2cc(CN3CCCC3Cn3nc(C)nc3C)nc2n1` (stereo not given), the Percent Effect came to 1.56%.

Turning to `CN(C)S(=O)(=O)N1CCCC(c2cccc(Cc3ccccc3)n2)C1` (stereo not given), the Percent Effect is 58.5%.

Consider `CC(C)NC(=O)CC1COC2(CCN(Cc3cccs3)CC2)C1` (stereo not given), for which the Percent Effect is -2.98%.

Regarding `CCc1nc(C2CCCN2C(=O)c2c[nH]c(C)n2)no1` (stereo not given), the Percent Effect is -2.6%.

As to `Cc1cc(NC(=O)NCC2CCOC2)no1` (stereo not given), the Percent Effect turned out to be 5.61%.

Regarding `CC(C)(O)CN1CCN(C(=O)c2cccnc2O)CC1`, the Percent Effect was -4.14%.

For `CC1(C)OCC(CNC(=O)c2cnn(-c3ccc(Cl)cc3)c2N)O1` (stereo not given), the Percent Effect is 15.1%.

In the case of `O=c1c2ccccc2nc2n1C(CSc1ccc(Cl)cc1Cl)CN2` (stereo not given), the Percent Effect came to 32.9%.

`Cc1ccc(CN2CCCn3c(nc(CN4CCCC4)cc3=O)C2)s1`: the Percent Effect is -18.4%.

Consider `CC(C(=O)N1CCCC1)N1CCC(c2nccn2Cc2cscn2)CC1` (stereo not given), for which the Percent Effect is 3.46%.

With `Cn1ccc(C(=O)NCc2cccc(NC(=O)C3CCC3)c2)cc1=O`, the Percent Effect turned out to be 12%.

For `c1cc(-c2nc(CN3CCn4c(nnc4C4CC4)C3)cs2)cs1`, the Percent Effect stood at 21.9%.

Regarding `Cc1ccc(-c2nc(CN3CCCC(Cn4cncn4)C3)no2)cc1` (stereo not given), the Percent Effect amounted to 25.7%.

As to `c1cc(-c2noc(CN3CCn4c(nnc4C4CC4)C3)n2)co1`, the Percent Effect worked out at 16.4%.

Regarding `Cn1cnc2c1CCN(Cc1cccc(C(N)=O)c1)C2`, the Percent Effect is 7.29%.

As for `CCn1ccnc1CN(C)CC1CCCN1c1cccnn1` (stereo not given), the Percent Effect turned out to be 6.16%.

Turning to `CNc1cc(C2CCCN2C(=O)c2ccc3oc(=O)n(C)c3c2)ccn1` (stereo not given), the Percent Effect is -1.54%.

`Cc1cccc(N2CCN(C(=O)Nc3cnn(CC(N)=O)c3)CC2)c1`: the Percent Effect is -6.7%.

In the case of `CC(C)c1cc(N2CCC(N)CC2)n2nccc2n1`, the Percent Effect was 11.5%.

Another assay has as its target T1, Tyrosyl-tRNA synthetase, putative (Trypanosoma cruzi (strain CL Brener)) (UniProt Q4DSP6).
T1 sequence (whole entry): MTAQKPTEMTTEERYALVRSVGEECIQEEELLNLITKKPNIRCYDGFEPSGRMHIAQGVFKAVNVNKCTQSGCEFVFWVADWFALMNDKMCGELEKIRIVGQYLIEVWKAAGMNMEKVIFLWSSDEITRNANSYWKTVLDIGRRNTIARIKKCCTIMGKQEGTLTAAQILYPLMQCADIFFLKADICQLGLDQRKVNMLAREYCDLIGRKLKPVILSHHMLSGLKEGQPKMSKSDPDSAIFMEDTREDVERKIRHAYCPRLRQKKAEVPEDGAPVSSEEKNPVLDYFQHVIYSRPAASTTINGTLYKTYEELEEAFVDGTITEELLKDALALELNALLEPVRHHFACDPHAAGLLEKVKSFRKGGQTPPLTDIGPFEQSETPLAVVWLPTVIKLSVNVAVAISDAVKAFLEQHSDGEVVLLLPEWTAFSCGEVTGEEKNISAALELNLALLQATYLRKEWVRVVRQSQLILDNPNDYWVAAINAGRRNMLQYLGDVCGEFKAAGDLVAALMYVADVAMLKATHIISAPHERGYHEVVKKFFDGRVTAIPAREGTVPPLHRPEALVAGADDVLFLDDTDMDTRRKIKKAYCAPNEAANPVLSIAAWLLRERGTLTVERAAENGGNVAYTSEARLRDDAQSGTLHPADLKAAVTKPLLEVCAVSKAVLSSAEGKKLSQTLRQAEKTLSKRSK
Kind of assay: Trypanosoma cruzi tyrosyl tRNA synthetase (TcYRS) _High Tyrosine SOP. In kind it is functional. Particulars: 30 µM. More on the design: scale not given: in the data most compounds retested in dose-response had high values.
Regarding `O=C1COC2(CCN(C(=O)c3ccco3)CC2)CN1Cc1ccccn1`, the Percent Effect was determined as 11.6%.

As for `Cc1ccn(-c2cccc(C(=O)N3CCCC(n4ccnc4C)C3)c2)n1` (stereo not given), the Percent Effect is 5.88%.

As for `Cc1ccoc1-c1nnc(CN2CCn3c(nnc3C3CC3)C2)o1`, the Percent Effect was -1.58%.

On to `CC(=O)N1CCCC1c1csc(Nc2cnccn2)n1` (stereo not given), for which the Percent Effect was found to be 3.17%.

Regarding `Fc1ccc(-c2nnc(CN3CCn4c(nnc4C4CC4)C3)o2)cc1`, the Percent Effect amounted to 10%.

As for `CC(C)c1cc(NC(=O)CN2CCNC(=O)C2)on1`, the Percent Effect came out at 7.84%.

For the compound `CN(C)c1ccc(NC(=O)NCc2ccccn2)cn1`, the Percent Effect amounted to 5.88%.

Regarding `CNc1snc(C)c1C(=O)N1CCCC(n2nc(C)cc2C)C1` (stereo not given), the Percent Effect came out at 4.74%.

Take `COc1ccc(CN2CCC[C@@H]3CN(C(=O)c4ccco4)C[C@@H]32)cc1`: the Percent Effect turned out to be 3.68%.

Consider `O=C(c1cc(Cl)c2c(c1)OCCO2)N1CCCC(n2cncn2)C1` (stereo not given), for which the Percent Effect is -0.526%.

For the compound `CCC(=O)N1CCC(O)(c2ncc(OC)nc2OC)CC1`, the Percent Effect came to 5.29%.

`CCCn1ncc2c(C(=O)Nc3n[nH]c(SC)n3)cc(C3CC3)nc21`: the Percent Effect was -10.6%.

For `Cc1nc(CN(C)C2CCN(CCCOc3ccccc3)C2)no1` (stereo not given), the Percent Effect was 8.82%.

For `CCOc1ncccc1NC(=O)NC1CCCN(c2ncccn2)C1` (stereo not given), the Percent Effect came out at 11.8%.

Turning to `COC(=O)NCc1cc2n(n1)CCCN(C(C)=O)C2`, the Percent Effect was found to be 4.79%.

For the compound `Fc1ccc(CN2CCC(c3n[nH]c4ncccc34)CC2)cc1F`, the Percent Effect was -4.23%.

Turning to `c1ccc(-c2nc(CN3CCc4c(ncn4C4CC4)C3)cs2)cc1`, the Percent Effect was found to be 12.8%.

Take `Cc1ccc(C(=O)N2CCCC3(CCCC(=O)N3C)C2)cc1F` (stereo not given): the Percent Effect came out at 7.73%.

Regarding `Cc1nn(C)c(N(C)C)c1CNC(C)c1cccc(OC(C)C)c1` (stereo not given), the Percent Effect worked out at 3.92%.

Consider `c1csc(-c2nc(CN3CCn4c(nnc4C4CC4)C3)co2)c1`, for which the Percent Effect was determined as 6.84%.

Consider `CCCc1n[nH]cc1C(=O)N1CCC(c2nccn2CCOC)CC1`, for which the Percent Effect was 5.85%.

Consider `Cc1cc(C)n2cc(CN3CCCC3Cn3nc(C)nc3C)nc2n1` (stereo not given), for which the Percent Effect was 16.3%.

As to `CN(C)S(=O)(=O)N1CCCC(c2cccc(Cc3ccccc3)n2)C1` (stereo not given), the Percent Effect is -5.29%.

For `CC(C)NC(=O)CC1COC2(CCN(Cc3cccs3)CC2)C1` (stereo not given), the Percent Effect is 4.83%.

As for `CCc1nc(C2CCCN2C(=O)c2c[nH]c(C)n2)no1` (stereo not given), the Percent Effect came out at 7.89%.

For `Cc1cc(NC(=O)NCC2CCOC2)no1` (stereo not given), the Percent Effect amounted to 4.74%.

Turning to `CC(C)(O)CN1CCN(C(=O)c2cccnc2O)CC1`, the Percent Effect is 1.44%.

Regarding `CC1(C)OCC(CNC(=O)c2cnn(-c3ccc(Cl)cc3)c2N)O1` (stereo not given), the Percent Effect was -6.35%.

Regarding `O=c1c2ccccc2nc2n1C(CSc1ccc(Cl)cc1Cl)CN2` (stereo not given), the Percent Effect was 1.93%.

Consider `Cc1ccc(CN2CCCn3c(nc(CN4CCCC4)cc3=O)C2)s1`, for which the Percent Effect came to 0.526%.

`CC(C(=O)N1CCCC1)N1CCC(c2nccn2Cc2cscn2)CC1` (stereo not given): the Percent Effect amounted to 6.92%.

Consider `Cn1ccc(C(=O)NCc2cccc(NC(=O)C3CCC3)c2)cc1=O`, for which the Percent Effect is 2.94%.

As for `c1cc(-c2nc(CN3CCn4c(nnc4C4CC4)C3)cs2)cs1`, the Percent Effect was determined as 2.39%.

Turning to `Cc1ccc(-c2nc(CN3CCCC(Cn4cncn4)C3)no2)cc1` (stereo not given), the Percent Effect was 1.96%.

With `c1cc(-c2noc(CN3CCn4c(nnc4C4CC4)C3)n2)co1`, the Percent Effect came to 7.18%.

Turning to `Cn1cnc2c1CCN(Cc1cccc(C(N)=O)c1)C2`, the Percent Effect was -0.478%.

Take `CCn1ccnc1CN(C)CC1CCCN1c1cccnn1` (stereo not given): the Percent Effect worked out at 5.79%.

In the case of `CNc1cc(C2CCCN2C(=O)c2ccc3oc(=O)n(C)c3c2)ccn1` (stereo not given), the Percent Effect is 0%.

For the compound `Cc1cccc(N2CCN(C(=O)Nc3cnn(CC(N)=O)c3)CC2)c1`, the Percent Effect was determined as 4.31%.

On to `CC(C)c1cc(N2CCC(N)CC2)n2nccc2n1`, for which the Percent Effect was found to be 3.72%.
